Consider ten molecules from PubChem BioAssay.

Where “and” joins values, the source holds several entries; their conditions need not be identical. Identical values can stand only once. Calls of active or inactive are those of the source.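 The calls were made as follows, unless noted: active = inhibition at or above 50% relative to wild type and mutant plate controls; inactive = inhibition below 50%.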

The nature of experiment [1]: inhibitors of TNFa-induced NFkB p65 translocation, primary screen, imaging, HUVEC, MLSMR starter and 10KST1 sets (AID 438;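 active = inhibition above 20% together with a positive visual image hit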;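 also: compound added about 3h40 before a 20 min TNFalpha stimulation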;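 as to inhibition: signal is the nuclear over cytoplasmic p65 intensity ratio per well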). The conditions noted are these: HUVEC TNFa-induced p65 nuclear translocation; cell count: measured here: nuclei count (cytotoxicity indicator), at 2.08 µM unless noted; inhibition: at 2 µM, stronger effect = higher value unless noted.
Experiment [2] in a line: reduction of polyQ htt aggregates in cells – imaging, exon1htt(103Q)mCFP cells, high-content imaging, primary screen (AID 483;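 active = visual image review flags a hit and inhibition of aggregation exceeds 20%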;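 also: compound exposure lasted 3 days before fixation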;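 as to nuclei count: percent of the per-plate median nuclei count of sample wells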). The note with it: exon1htt(103Q)mCFP cell line, aggregate imaging, at 2 µM; inhibition of aggregation: stronger effect = higher value; nuclei count: measured here: cell count, toxicity.
Experiment [3] is described as follows: endothelial E-selectin expression blockers – imaging, HUVEC, immunofluorescence, MLSMR starter and 10KST1 sets, primary screen (AID 487;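 active = visually confirmed hit in the image check and inhibition above 20%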;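 as to inhibition: signal is fraction of cell area covered by stained E-selectin grains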;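 as to nuclei count: 100% = median nuclei count of all wells on the same plate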). The conditions noted are these: HUVEC TNFalpha-induced E-selectin immunofluorescence imaging, at 2 µM; inhibition: stronger effect = higher value; nuclei count: measured here: cell number, toxicity.
Experiment [4] deals with Voltage-gated potassium channel subunit beta-2 (Rattus norvegicus) (UniProt P62483). As to the kind of experiment: inhibitors of rat Kvbeta2 reductase activity – biochemical, NADPH fluorescence, primary screen (AID 622;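 active = fluorescence slope higher than the sample average by over 3 SD, cut at about -0.22 in these data, passing the limit was not always enough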;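 also: slope of raw intensity against log time taken from 70 to 1610 s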). The conditions noted are these: recombinant KvBeta, 4-cyanobenzaldehyde reduction, at 10 µM, stronger effect = higher value.
Voltage-gated potassium channel subunit beta-2 (Rattus norvegicus), sequence (P62483 whole entry, looked up): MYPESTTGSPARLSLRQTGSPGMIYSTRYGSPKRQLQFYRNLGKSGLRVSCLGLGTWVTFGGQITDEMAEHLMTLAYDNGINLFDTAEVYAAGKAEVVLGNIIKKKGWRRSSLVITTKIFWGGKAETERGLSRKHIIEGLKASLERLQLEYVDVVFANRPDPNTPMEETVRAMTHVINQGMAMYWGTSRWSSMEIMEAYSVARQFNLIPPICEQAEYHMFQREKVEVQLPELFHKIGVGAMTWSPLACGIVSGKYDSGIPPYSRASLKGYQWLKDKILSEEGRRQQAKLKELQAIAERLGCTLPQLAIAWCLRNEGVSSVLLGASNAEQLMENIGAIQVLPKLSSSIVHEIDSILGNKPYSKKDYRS
Experiment [5] has the same target. Kind of experiment: enhancers of rat Kvbeta2 NADPH turnover – biochemical, NADPH fluorescence, primary screen (AID 623;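 active = NADPH fluorescence slope more negative than the mean of all samples by about 3 SD, 99.7% confidence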;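 also: fluorescence intensity change per second fitted from 20 to 320 s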). The conditions noted are these: Recombinant KvBeta, NADPH fluorescence decrease slope, 10 min; at 10 µM; stronger effect = lower value.
The target of experiment [6] is Muscarinic acetylcholine receptor M4 (Homo sapiens) (UniProt P08173). Kind of experiment: M4-linked GIRK flux change, two-sided – cell-based, HEK293 M4/GIRK, thallium flux, BTC-AM, M4 allosteric agonist project, primary screen (AID 625;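 active = fluorescence slope after compound addition differing from the mean of all tested samples at 99.7% confidence, mostly higher but some lower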;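 also: thallium influx through GIRK channels coupled to M4 in HEK293 cells with BTC-AM dye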). The note with it: at 10 µM, actives lie on both sides.
Muscarinic acetylcholine receptor M4 (Homo sapiens), sequence (P08173 whole entry, looked up): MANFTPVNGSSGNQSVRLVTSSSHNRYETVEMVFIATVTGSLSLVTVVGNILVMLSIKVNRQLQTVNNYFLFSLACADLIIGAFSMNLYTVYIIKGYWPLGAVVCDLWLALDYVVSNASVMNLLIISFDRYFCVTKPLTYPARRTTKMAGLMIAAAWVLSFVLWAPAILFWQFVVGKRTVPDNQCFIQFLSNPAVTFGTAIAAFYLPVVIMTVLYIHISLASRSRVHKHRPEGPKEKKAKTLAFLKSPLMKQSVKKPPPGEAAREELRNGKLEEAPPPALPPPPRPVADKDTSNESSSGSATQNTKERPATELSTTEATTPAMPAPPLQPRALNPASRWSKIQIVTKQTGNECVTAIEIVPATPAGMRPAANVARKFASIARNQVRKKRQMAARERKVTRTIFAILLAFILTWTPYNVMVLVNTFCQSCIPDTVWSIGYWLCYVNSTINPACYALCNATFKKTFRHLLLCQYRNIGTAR
A short description of experiment [7]: loss of swimming-algae plug formation – whole organism, Chlamydomonas reinhardtii, WT vs cilia-less mutant, absorbance, 96-well, primary screen (AID 463189).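 Also: 0% = wild type cc124 cells in DMSO and 100% = ciliumless bld1 mutant cells.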 The conditions noted are these: Chlamydomonas reinhardtii gravitaxis, OD600 absorbance, 2 days; at 10 µM; stronger effect = higher value.
The nature of experiment [8]: blockers of RIG-like receptor reporter activation – cell-based, Sendai virus stimulus, luciferase, 10K MLSCN set, TLR/RLR signaling modifier project, primary screen (AID 602276;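 active = inhibition at or above 50% at 10 µM; inactive = inhibition below 50%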;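 also: firefly luciferase from ISG56 promoter only with Renilla not read in this screen; 0% = Sendai virus plus DMSO and 100% = medium plus DMSO without virus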). The conditions noted are these: HEK293 RL24 IRF3 luciferase reporter, at 10 µM, stronger effect = higher value.
The nature of experiment [9]: TLR3 IRF3 reporter activation blockers – cell-based, poly I:C stimulus, luciferase, 10K MLSCN set, primary screen (AID 602277;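 active = inhibition of the reporter signal at or above 50%; inactive = inhibition below 50%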). The note with it: HEK293-TLR3 RL24 IRF3 luciferase reporter, at 10 µM, stronger effect = higher value.
Experiment [10] in a line: Primary imaging screen for DUSP6 inhibitors that restore phospho-Erk in transfected HeLa cells, chemical complementation (AID 609;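 active = compounds giving at least 50% inhibition in the cell-based MKP-3 phosphatase rescue imaging test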;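 as to inhibition: phospho-Erk level distribution per well compared with pooled transfected vehicle control wells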). The note with it: HeLa MKP-3 transfected, phospho-Erk imaging KS statistic, at 10 µM.
Experiment [11] concerns the target Dual specificity protein phosphatase 6 (Homo sapiens) (UniProt Q16828). The description is as above. The conditions noted are these: HeLa MKP-3 transfected, phospho-Erk imaging KS statistic, at 10 µM, stronger effect = higher value.
In experiment [12] the target is Alpha-2C adrenergic receptor (Homo sapiens) (UniProt P18825). Kind of experiment: compounds altering alpha2C-coupled GIRK flux – cell-based, HEK293 alpha2C/GIRK1/2, thallium flux, primary screen (AID 624;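 active = fluorescence slope after compound addition differing from the mean of all screened samples at 99.7% confidence, in either direction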;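 also: slope of fluorescence ratio to pre-addition baseline per second over 15 to 24 s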). The conditions noted are these: thallium flux BTC fluorescence, at 10 µM, actives lie on both sides.
Alpha-2C adrenergic receptor (Homo sapiens), sequence (P18825 whole entry, looked up): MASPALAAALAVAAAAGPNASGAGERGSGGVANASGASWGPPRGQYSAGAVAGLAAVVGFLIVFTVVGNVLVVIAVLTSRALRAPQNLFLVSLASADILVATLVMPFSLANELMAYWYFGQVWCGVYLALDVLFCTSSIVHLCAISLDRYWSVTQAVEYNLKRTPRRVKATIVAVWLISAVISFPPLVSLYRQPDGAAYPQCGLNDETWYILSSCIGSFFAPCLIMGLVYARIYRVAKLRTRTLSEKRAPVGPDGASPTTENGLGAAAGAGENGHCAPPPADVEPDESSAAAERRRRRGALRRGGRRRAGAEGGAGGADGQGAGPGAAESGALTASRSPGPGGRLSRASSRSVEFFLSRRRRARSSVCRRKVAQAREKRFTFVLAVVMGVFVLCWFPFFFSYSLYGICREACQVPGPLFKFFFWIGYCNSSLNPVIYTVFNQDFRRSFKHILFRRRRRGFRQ
A short description of experiment [13]: inhibitors of larval lipid processing in zebrafish, primary screen, whole organism, PED6 fluorescence, gall bladder and intestine (AID 686;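 active = a full or partial loss of lipid-probe fluorescence in the fish gall bladder, intestine or both, judged by eye; inactive = no fluorescence loss, or compound toxic to the fish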;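 also: larvae 5 to 7 days old with five fish per well; signal comes from phospholipase A2 cleavage of quenched PED6 carried via bile; overnight exposure to compound and PED6 before scoring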). The conditions noted are these: Zebrafish larvae PED6 lipid processing, fluorescence scoring.
The mark [14] stands for this setting: measured here: cell density z-score.
Where [15] appears, read: measured here: nuclear c-Myc green intensity z-score.
The mark [16] stands for this setting: measured here: nuclear pErk red intensity z-score, stronger effect = higher value.

Dual specificity protein phosphatase 6 (Homo sapiens), sequence (Q16828 whole entry, looked up): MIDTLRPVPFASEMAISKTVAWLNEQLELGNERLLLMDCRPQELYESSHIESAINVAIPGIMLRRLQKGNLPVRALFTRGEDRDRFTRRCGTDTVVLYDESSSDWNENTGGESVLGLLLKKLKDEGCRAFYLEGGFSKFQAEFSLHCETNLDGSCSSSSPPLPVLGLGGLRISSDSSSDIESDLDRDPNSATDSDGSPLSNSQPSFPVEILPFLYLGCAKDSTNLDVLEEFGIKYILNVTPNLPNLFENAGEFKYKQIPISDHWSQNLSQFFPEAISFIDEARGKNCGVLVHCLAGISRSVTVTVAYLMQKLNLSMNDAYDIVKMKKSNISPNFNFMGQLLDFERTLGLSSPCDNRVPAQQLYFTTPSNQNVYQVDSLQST

In turn, `NCCc1ccc(O)cc1` had a cell count in experiment [1] of 431. The inhibition in [1] is 6% (inactive); in experiment [3], 22.3% (inactive); in [7], 7.08% (inactive); in [8] it was 12.8% (inactive); in experiment [9], 19% (inactive). Besides, the inhibition of aggregation in [2] is 11.4% (inactive). For the same molecule, the figures for the nuclei count in experiment [2] and in [3] were 95.7% and 92.7%, respectively. Further, the values for the fluorescence slope in [4] and in [6] were -0.573 (inactive) and 0.00467 (inactive), respectively. Moreover, the NADPH fluorescence slope in experiment [5] was -7e-05 (inactive).

`CC(C)C(=O)N1CCN(CCN=Cc2c(O)n(C)c(=O)n(C)c2=O)CC1`: in [1], the cell count turned out to be 517. The inhibition in experiment [1] is -3.1% (inactive); in experiment [3], -78.2% (inactive); in experiment [11] it was 1.9e-07% (inactive); in [7] it was 33.6% (inactive); in experiment [8], -6.82% (inactive); in experiment [9], -2.86% (inactive). The inhibition of aggregation in [2] is -28.7% (inactive). In addition, the nuclei count in experiment [2] stood at 138%; in experiment [3], 112%. Besides, the values for the z-score in experiment [10] (setting [14]), in [10] (setting [15]) and in [10] (setting [16]) were 0.289, -1.08 and 0.644, respectively. The fluorescence slope in experiment [4] was -0.5 (inactive). In addition, the NADPH fluorescence slope in [5] is -3.4e-05 (inactive). Also, the slope in experiment [12] is 0.00563 (inactive). Also, the outcome in experiment [13] was inactive.

In turn, `CCCC(=O)OCC[N+](C)(C)C` registered a cell count in experiment [1] of 626. For the same molecule, the inhibition in experiment [1] is -8.2% (inactive); in experiment [3], -31.1% (inactive); in [11], 13.3% (inactive); in experiment [7], 18.3% (inactive); in [8] it was 21.4% (inactive); in experiment [9], 35% (inactive). In [2], the inhibition of aggregation was -16.7% (inactive). Moreover, the nuclei count in experiment [2] was found to be 111%; in experiment [3], 135%. Further, the z-score in experiment [10] (setting [14]) was 0.404; in experiment [10] (setting [15]), -0.787; in experiment [10] (setting [16]), 0.37. In experiment [4], the fluorescence slope was -0.481 (inactive). In addition, in experiment [5], the NADPH fluorescence slope is 5e-06 (inactive). Besides, the slope in experiment [12] was 0.00561 (inactive). Moreover, the molecule was called inactive in experiment [13].

Turning to `CNCC(O)c1ccc(O)cc1` (stereo unspecified), the cell count in experiment [1] amounted to 624. The inhibition in experiment [1] is 3.3% (inactive); in experiment [3], -43.9% (inactive); in [11], -0.828% (inactive); in [7], -0.226% (inactive) and -8.32% (inactive); in experiment [8], 14.9% (inactive); in [9], 28.2% (inactive). Also, the inhibition of aggregation in experiment [2] is 4.2% (inactive). In addition, the nuclei count in [2] was found to be 102%; in experiment [3] it was 118%. The z-score in experiment [10] (setting [14]) was -0.968; in experiment [10] (setting [15]) it was -0.213; in experiment [10] (setting [16]) it was 1.33. Also, the fluorescence slope in experiment [4] is -0.493 (inactive). Also, in [5], the NADPH fluorescence slope is 1.3e-05 (inactive). In experiment [12], the slope is 0.00558 (inactive). Also, the outcome in experiment [13] was inactive.

As for `COc1ccc(C(=O)N2CCCC2=O)cc1`, the cell count in experiment [1] came out at 667. Besides, the inhibition in [1] is 2.2% (inactive); in experiment [3] it was -40.5% (inactive); in [11], 19% (inactive); in [7] it was 6.16% (inactive) and 14.6% (inactive); in experiment [8], 13.2% (inactive); in experiment [9], 20.9% (inactive). The inhibition of aggregation in [2] is 11.2% (inactive). For the same molecule, the nuclei count in experiment [2] was 104%; in experiment [3], 108%. For the same molecule, the z-score in [10] (setting [14]) was 0.0379; in [10] (setting [15]) it was -0.632; in experiment [10] (setting [16]) it was 1.58. Besides, the fluorescence slope in experiment [4] was -0.52 (inactive). Further, the NADPH fluorescence slope in [5] was -4.5e-05 (inactive). Also, the slope in experiment [12] is 0.00436 (inactive). Moreover, in experiment [13], the molecule was called inactive.

Regarding `C=CCn1c(O)c(C=NCCN(C)C)c(=O)[nH]c1=O`, the cell count in experiment [1] came out at 342. Moreover, the inhibition in experiment [1] is -5% (inactive); in experiment [3], 9.5% (inactive); in [11], 19.3% (inactive); in experiment [7], -19.1% (inactive); in experiment [8], -1.86% (inactive); in [9], -11.3% (inactive). Besides, the inhibition of aggregation in experiment [2] is -0.9% (inactive). The nuclei count in experiment [2] came to 97.7%; in experiment [3], 97.2%. The z-score in experiment [10] (setting [14]) is 0.486; in experiment [10] (setting [15]), -0.511; in experiment [10] (setting [16]), -0.0175. In addition, in experiment [4], the fluorescence slope is -0.462 (inactive). Further, the NADPH fluorescence slope in experiment [5] is -0.000118 (inactive). For the same molecule, the slope in experiment [12] was 0.00873 (inactive). In addition, the molecule was called inactive in experiment [13].

The molecule `CC[N+]1(C)CCCC(OC(=O)C(O)(c2ccccc2)c2ccccc2)C1` (stereo unspecified) showed a cell count in experiment [1] of 672. The inhibition in [1] is -11.6% (inactive); in [3], -116% (inactive); in [11], 5.42% (inactive); in experiment [7], -2.15% (inactive); in experiment [8], -2.74% (inactive); in experiment [9] it was 37.1% (inactive). Further, in experiment [2], the inhibition of aggregation was -2.7% (inactive). The nuclei count in experiment [2] turned out to be 107%; in experiment [3], 119%. The z-score is 1.46 in [10] (setting [14]), -0.0245 in experiment [10] (setting [15]) and -0.802 in experiment [10] (setting [16]). Further, the fluorescence slope in experiment [4] was -0.46 (inactive). Moreover, in experiment [5], the NADPH fluorescence slope is -4.6e-05 (inactive). Also, in experiment [12], the slope is 0.0046 (inactive). In addition, the outcome in experiment [13] was inactive.

Consider `O=c1c2ccccc2[se]n1-c1ccccc1`, for which, in experiment [1], the cell count was determined as 504. The inhibition in experiment [1] was -10.8% (inactive); in experiment [3], -42.3% (inactive); in experiment [11], 7.39% (inactive); in experiment [7] it was 6.32% (inactive) and 27.8% (inactive); in experiment [8], 0.283% (inactive); in [9], 12.7% (inactive). Moreover, the inhibition of aggregation in experiment [2] is 7.2% (inactive). Further, the nuclei count was 84.9% in experiment [2] and 117% in experiment [3]. Further, the z-score in [10] (setting [14]) was 1; in experiment [10] (setting [15]), 0.0235; in [10] (setting [16]), -0.954. The fluorescence slope in [4] was -0.437 (inactive). Also, in experiment [5], the NADPH fluorescence slope is -0.000217 (active). Also, the slope in experiment [12] was 0.00458 (inactive). Also, in [13], the molecule was classed as inactive.

In experiment [1], `CCOC(=O)c1cc2c(cn1)[nH]c1ccccc12` had a cell count of 594. Further, the inhibition in [1] is -2.5% (inactive); in [3], -12.8% (inactive); in experiment [11] it was 1.48% (inactive); in experiment [7] it was -6.97% (inactive); in [8] it was -4.33% (inactive); in [9], -27.3% (inactive). Besides, the inhibition of aggregation in experiment [2] is 2% (inactive). For the same molecule, the nuclei count in experiment [2] was determined as 102%; in experiment [3], 110%. The z-score in experiment [10] (setting [14]) is -0.332; in [10] (setting [15]), -1.06; in experiment [10] (setting [16]) it was -1.1. Also, the fluorescence slope in experiment [4] is -0.368 (inactive). In addition, in experiment [5], the NADPH fluorescence slope was 7.4e-07 (inactive). Moreover, in experiment [12], the slope is 0.00544 (inactive). Also, in experiment [13], the outcome was inactive.

In turn, `CCCSP1(=S)NCCCO1` (stereo unspecified) returned a cell count in [1] of 455. For the same molecule, the inhibition in experiment [1] is -11.8% (inactive); in [3], -157% (inactive); in [11], -2.07% (inactive); in experiment [7], 20.8% (inactive). In addition, the nuclei count in experiment [3] amounted to 122%. In addition, the z-score in [10] (setting [14]) was 0.345; in experiment [10] (setting [15]), -0.499; in experiment [10] (setting [16]), -0.356. Moreover, in experiment [4], the fluorescence slope was -0.54 (inactive). In addition, the NADPH fluorescence slope in experiment [5] was -7.2e-05 (inactive). In experiment [12], the slope is 0.00464 (inactive). In experiment [13], the molecule was called inactive.

As usually defined, the inhibition is the drop in the measured response relative to a control, in per cent.
